CSC inhib: blocks cancer stem cells | cancer stem cell-like cells viability, luminescence | inhibition, % at 7.5 µM | 1.1% of 300,000 active | AID 2717; in the data active = inhibition above about 75%; tested in HMLE shEcad cells
Mdm2 MdmX PPI: disrupts the human Mdm2-MdmX interaction. 3% of 330,000 active. inhibition, % at 8 µM. AID 485346. SaOS-2 split-luciferase Mdm2/MdmX complementation, luminescence. O15151+Q00987;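 active = inhibition of at least 50% at 8 µM in the primary screen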
Gli-Sufu block: Gli-Sufu pathway antagonism; Sufu-KO-LIGHT fibroblasts, Gli luciferase reporter luminescence; inhibition, % at 5 µM; 0.74% of 340,000 active; AID 588413;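 active = inhibition above about 55%, limit read from the data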;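 also: 0% = DMSO-treated cells and 100% = wells with medium but no cells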
Jurkat NFkB inh: lowers PMA/ionomycin-induced NF-kB signal in Jurkat cells | inhibition, % at 4 µM | 0.53% of 330,000 active | PMA/ionomycin-induced NF-kB luciferase reporter, luminescence; in the data active = inhibition above about 50%
Beta apoptosis: beta cell apoptosis inhibition; INS-1E cytokine-induced death, ATP luminescence, 48 h; percent of positive-control rescue, neutral wells zero; protection from apoptosis, % (concentration not given with the values); 0.8% of 300,000 active; AID 435005;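 active = Every replicate reaches about 75%, or at least half do and their mean reaches it too, limit read from the data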;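 also: 0% = cytokine-treated negative control wells and 100% = positive control rescue; higher means more ATP so stronger rescue from cytokine killing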
697 NFkB inh: lowers PMA/ionomycin-induced NF-kB signal in 697 B cells. 697 B-cell NF-kB luciferase reporter, 16 h. inhibition, % at 4 µM. 0.33% of 330,000 active; in the data active = inhibition above about 35%
Jurkat NFkB conf: inhibitors of the PMA/ionomycin-induced NF-kB reporter in Jurkat cells, retest; shares compounds with Jurkat NFkB inh; Jurkat NF-kB luciferase, 16 h; inhibition, % at 4 µM; 27% of 2,700 active;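 active = inhibition reaching about 45% at 4 µM in either replicate, limit read from the data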;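 also: plate controls were PMA/ionomycin stimulated DMSO wells for no effect and unstimulated DMSO wells for full effect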
Mdm2 MdmX conf: confirmation of human Mdm2/MdmX interaction inhibitors. shares compounds with Mdm2 MdmX PPI. Mdm2-MdmX binding, luminescent assay. inhibition, % at 8 µM. 55% of 10,000 active. AID 489028; in the data active = inhibition above about 40%
FLuc counter: counter-screen for Mdm2/MdmX inhibitors: full-length luciferase. shares compounds with Mdm2 MdmX PPI. SaOS-2 full-length luciferase counterscreen, luminescence. inhibition, % at 8 µM. 77% of 6,200 active. AID 504607;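 active = mean inhibition at 8 µM reaching about 37%, which flags the compound as non-specific, limit read from the data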;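 also: p53-null SaOS-2 cells with luciferase driven by a doxycycline-inducible promoter; compound on cells about two nights before reading with doxycycline added after day one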
* hit, by the source's call. In the library only some 4.5% were active in any assay of this set; here they are far more common.

What do the screens show for `COC(=O)Nc1ccc(S(=O)(=O)N2c3ccccc3CCC2C)cc1` (centres undefined)?
CSC inhib: 145*; Mdm2 MdmX PPI: 58*; Gli-Sufu block: 10; Jurkat NFkB inh: 53*; Beta apoptosis: 10; 697 NFkB inh: -85; Jurkat NFkB conf: 38; Mdm2 MdmX conf: 63*; FLuc counter: 60*

What do the screens show for `CC(C)n1nc(C(=O)OCC(=O)NCCc2ccc(S(N)(=O)=O)cc2)c2ccccc2c1=O`?
Gli-Sufu block: 2

What do the screens show for `C=CCn1c(SCC(=O)Nc2ccc(N3CCOCC3)cc2)nc2ccccc2c1=O`?
CSC inhib: -9; Mdm2 MdmX PPI: 13; Gli-Sufu block: 5; Jurkat NFkB inh: 16; Beta apoptosis: -2; 697 NFkB inh: 1

How did COc1ccccc1-c1nnc(Nc2nc3c(OC)cccc3s2)o1 do in these assays?
CSC inhib: 67; Mdm2 MdmX PPI: 59*; Gli-Sufu block: 89*; Jurkat NFkB inh: 88*; Beta apoptosis: 72; 697 NFkB inh: -110; Jurkat NFkB conf: 34; Mdm2 MdmX conf: 68*; FLuc counter: 72*

What do the screens show for `CC1CCN(c2ncnc3c2cnn3-c2ccccc2)CC1`?
CSC inhib: 50; Mdm2 MdmX PPI: -236; Gli-Sufu block: -111; Jurkat NFkB inh: -187; 697 NFkB inh: -185; Jurkat NFkB conf: -106

How did CCO[C@H]1OC(C(=O)NCc2nc3ccccc3[nH]2)=C[C@@H](C2CC2)[C@@H]1CCCO do in these assays?
CSC inhib: 59; Mdm2 MdmX PPI: 53*; Gli-Sufu block: 15; Jurkat NFkB inh: 61*; Beta apoptosis: 6; 697 NFkB inh: -11; Jurkat NFkB conf: 46; Mdm2 MdmX conf: 73*; FLuc counter: 69*

What do the screens show for `Cc1ccc(N(C)S(=O)(=O)c2ccc(-c3cc(C)no3)s2)cc1`?
CSC inhib: -20; Mdm2 MdmX PPI: 54*; Gli-Sufu block: -8; Jurkat NFkB inh: 51*; Beta apoptosis: -2; 697 NFkB inh: -47; Jurkat NFkB conf: 20; Mdm2 MdmX conf: 55*; FLuc counter: 59*

How did CCn1cc2nc(SCC(=O)Nc3ccc(OC)cc3OC)n(Cc3ccc(OC)cc3)c(=O)c2n1 do in these assays?
CSC inhib: 54; Mdm2 MdmX PPI: 50*; Gli-Sufu block: 0; Jurkat NFkB inh: 52*; Beta apoptosis: 19; 697 NFkB inh: -23; Jurkat NFkB conf: 30; Mdm2 MdmX conf: 42*; FLuc counter: 52*

How did N/C(=N\OC(=O)c1ccccc1Cl)c1ccccc1 do in these assays?
CSC inhib: -9; Mdm2 MdmX PPI: -288; Gli-Sufu block: -93; Jurkat NFkB inh: -217; Beta apoptosis: -2; 697 NFkB inh: -235; Jurkat NFkB conf: -99

Results for CCN(CC)c1ccc(-c2nn3c(-c4n[nH]c5c4CCC5)nnc3s2)cc1 ?
CSC inhib: 56; Mdm2 MdmX PPI: 51*; Gli-Sufu block: 46; Jurkat NFkB inh: 58*; Beta apoptosis: 42; 697 NFkB inh: -9; Jurkat NFkB conf: 54*; Mdm2 MdmX conf: 59*; FLuc counter: 102*

Results for CCC1(CCC(C)C)SC(N)=NC1=O (centres undefined) ?
Gli-Sufu block: 7

How did CCOC(=O)Nc1nc(-c2ccccc2)c(C(=O)c2ccccc2)s1 do in these assays?
CSC inhib: 62; Mdm2 MdmX PPI: 61*; Gli-Sufu block: 49; Jurkat NFkB inh: 51*; Beta apoptosis: 25; 697 NFkB inh: -7; Jurkat NFkB conf: 50*; Mdm2 MdmX conf: 51*; FLuc counter: 91*

What do the screens show for `CCOC(=O)c1[nH]c(C)c(C(=O)Nc2cc(Cl)ccc2C)c1C`?
CSC inhib: 52; Mdm2 MdmX PPI: 66*; Gli-Sufu block: 27; Jurkat NFkB inh: 69*; Beta apoptosis: 14; 697 NFkB inh: 23; Jurkat NFkB conf: 56*; Mdm2 MdmX conf: 72*; FLuc counter: 85*

How did CC1=C(C(=O)Nc2cccc(F)c2)C(c2ccsc2)C2=C(CC(C)(C)CC2=O)N1 (centres undefined) do in these assays?
CSC inhib: 65; Mdm2 MdmX PPI: 54*; Gli-Sufu block: 14; Jurkat NFkB inh: 50*; Beta apoptosis: 11; 697 NFkB inh: -33; Jurkat NFkB conf: 7; Mdm2 MdmX conf: 54*; FLuc counter: 55*

What do the screens show for `CCOC(=O)CSc1nc2cc(C)ccc2cc1C#N`?
CSC inhib: 5; Mdm2 MdmX PPI: -73; Gli-Sufu block: -11; Jurkat NFkB inh: -156; Beta apoptosis: -4; 697 NFkB inh: -119; Jurkat NFkB conf: -89

What do the screens show for `CCCCOc1ccc(Cc2c(O)nc(SC)[nH]c2=O)cc1`?
CSC inhib: 11; Mdm2 MdmX PPI: 10; Gli-Sufu block: 13; Jurkat NFkB inh: -9; Beta apoptosis: -1; 697 NFkB inh: 14

What do the screens show for `C[C@@H]1C=CC(=O)O[C@@H]1c1ccc(Cl)cc1`?
CSC inhib: 70; Mdm2 MdmX PPI: 79*; Gli-Sufu block: 6; Jurkat NFkB inh: 96*; Beta apoptosis: -26; 697 NFkB inh: -33; Jurkat NFkB conf: 97*; Mdm2 MdmX conf: 61*; FLuc counter: 5

What do the screens show for `CN(Cc1ccccc1)C(=O)NC1CCCCC1`?
CSC inhib: 12; Mdm2 MdmX PPI: -20; Gli-Sufu block: -4; Jurkat NFkB inh: 4; Beta apoptosis: -7; 697 NFkB inh: -14

How did Cn1c(/C=C/c2ccc([N+](=O)[O-])o2)nc2ccccc2c1=O do in these assays?
CSC inhib: 110*; Mdm2 MdmX PPI: 91*; Gli-Sufu block: 82*; Jurkat NFkB inh: 82*; Beta apoptosis: 106*; 697 NFkB inh: -35; Jurkat NFkB conf: 26; Mdm2 MdmX conf: 70*; FLuc counter: 53*

How did O=C(Nc1cccnc1)c1cn(-c2ccccc2)nc1-c1cccs1 do in these assays?
CSC inhib: 7; Mdm2 MdmX PPI: 14; Gli-Sufu block: -29; Jurkat NFkB inh: -23; Beta apoptosis: 0; 697 NFkB inh: -25

Results for COc1ccc2nc3oc(C(=O)NC4CCN(Cc5ccccc5)CC4)cc3cc2c1 ?
CSC inhib: 22; Mdm2 MdmX PPI: 98*; Gli-Sufu block: 10; Jurkat NFkB inh: 63*; 697 NFkB inh: -38; Jurkat NFkB conf: 22; Mdm2 MdmX conf: 91*; FLuc counter: 20

What do the screens show for `CCOc1ccc(Cl)cc1C1=CC(=O)C[C@H](c2ccc(OC)cc2)C1`?
CSC inhib: 56; Mdm2 MdmX PPI: 33; Gli-Sufu block: 9; Jurkat NFkB inh: 35; Beta apoptosis: 14; 697 NFkB inh: -86

Bioassay records deposited in PubChem by several laboratories.
